Consider 17 molecules from publication PMC12136788.

Positions count from the first letter of the chain named. Whole data set: some 5,800 sequences, median “enrichment r” near 0.68, cut for the highest 2% near 11. For the sample, the highest values were picked, then their nearest neighbours and some sequences at random.

First the molecules themselves.
T1: UNK ZnF1-6 (called full-length) (human, UniProt Q9C0B0 30-357)
T1 sequence: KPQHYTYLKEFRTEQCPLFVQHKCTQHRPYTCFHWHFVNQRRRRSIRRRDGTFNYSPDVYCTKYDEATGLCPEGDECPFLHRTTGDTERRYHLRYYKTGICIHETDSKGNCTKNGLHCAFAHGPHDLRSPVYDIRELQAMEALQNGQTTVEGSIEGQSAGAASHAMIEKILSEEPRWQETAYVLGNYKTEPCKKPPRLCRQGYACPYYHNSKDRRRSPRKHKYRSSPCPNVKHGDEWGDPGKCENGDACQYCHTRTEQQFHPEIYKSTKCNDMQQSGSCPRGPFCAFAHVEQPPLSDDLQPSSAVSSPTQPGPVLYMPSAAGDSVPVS

B1: chr8:144773268:144774605:-|CDS|ENSG00000196378|control|control|control (ssRNA)
RNA: GGGAGUUCUACAGUCCGACGAUCCACCAGAGGAUUCACACUGGGGAGAAACCCUACAAGUGUGGGGAGUGUGGGAAGCACUUUAGCGCCUACUCUUCCCUGAUUUAUCACCAGAGAAUCCACACCGGAGAGAAACCCUAUAAACAACAGAGGAUUGAGCAUCA
B2: chr7:123692404:123692516:-|CDS|ENSG00000106299|unk|total|mutant (ssRNA)
RNA: GGGAGUUCUACAGUCCGACGAUCCCUGCCUUCUGAUGGGGACCAUCAGGUUCCAACUACUGCAGGAAACAAAGCAGCUCUUUCCGAUCAAAUCCGAGAGGGUGCUCAGCUAAAAAAAGUGGAGCAGAACAGUCGGCCAGUGUCCAACAGAGGAUUGAGCAUCA
B3: chr2:32377587:32377702:+|CDS|ENSG00000115760|unk|FALSE|unique (ssRNA)
RNA: GGGAGUUCUACAGUCCGACGAUCGGUGAAAUGUCAGUAUAUCUCUGCUGUGGAUAAAGUUAUAUUUGUGGAUGAUUAUGCAGUAGGGUGUAGGAAGGACCUUAAUGGAAUCUUGUUGUUAGACACUGCUCUGCAAACUCCAGUCAACAGAGGAUUGAGCAUCA
B4: chr15:69268886:69268987:+|CDS|ENSG00000138604|unk|total|mutant (ssRNA)
RNA: GGGAGUUCUACAGUCCGACGAUCGGAGUUAAAGCUGUGUUUAUGAAUAAACAUGACUGGUAUGAAGAAUAUCCAACCACACCCCGCUCUUUUGUUUUAAAUGGCUUUAUGUAUUCUUUAAUUGGGCUGUAUGACUUAAAAGAACAACAGAGGAUUGAGCAUCA
B5: ENSG00000107863:be:win_3351|CDS|ENSG00000107863|bound_else_gene|NA|bound_elsewhere_windowed (ssRNA)
RNA: GGGAGUUCUACAGUCCGACGAUCAAAAGACAAAGGCACAUGGAGAAAAGGCAUUCCAAGUAUCAUGAGAAAGACAUUUGAGAAAAAGCCAACUGCUACAGGAACUUUCGGCGUCCGACUAGAUGACUGCCCACCAGCUCAUACCAACAGAGGAUUGAGCAUCA
B6: chr10:92030311:92030412:+|3pUTR|ENSG00000095564|unk|FALSE|unique (ssRNA)
RNA: GGGAGUUCUACAGUCCGACGAUCAUAUAAGAUUGAAACUGUAAAAUAUAUGCAACUGUGUGUUAUUUGUAGGAAAUGGUCACUAGAAAGAGCAAAAGAUUAUUCAGGUAUACAGGUUUUUUUUCAUUGUUUAGGAUUUUAACUCAACAGAGGAUUGAGCAUCA
B7: chr5:75599425:75599511:+|3pUTR|ENSG00000122008|msi1_unk|total|mutant (ssRNA)
RNA: GGGAGUUCUACAGUCCGACGAUCGAACCGCUUAAUUAAGAACUCACAGACUUUGACAAAGUGGUAACCCGACUUUUAAUUACCCGAUUCUUCAAAUCCGGCUUAAUGCCUGCCCGCAUGCCAAUCCAAUCCCAUGACUGAUGUCAACAGAGGAUUGAGCAUCA
B8: chr2:167954955:167954998:-|3pUTR|ENSG00000198648|msi1_unk|total|mutant (ssRNA)
RNA: GGGAGUUCUACAGUCCGACGAUCGUUGUAUUCCGAAAUUAAUAUACUUAUAAAAUUAAGAUUUAUCCGCCAAACUUGAAUUCCCGUUUUAAAACUGACUGUGAAUUUUAUUUUUCAUAUAUUUAUGCAUUACACACCUCCGCUCAACAGAGGAUUGAGCAUCA
B9: chr1:150220393:150220494:-|3pUTR|ENSG00000143401|msi1_unk|total|mutant (ssRNA)
RNA: GGGAGUUCUACAGUCCGACGAUCAUUGUAUGCCGAGAAAAAUUUUCAUUGACUCCCAUUGUGGAAUUCCCCCGCAAUUUAUUCCGACUUAAUUUUUUAAAUUCAAGCUUACUGUAUCCGUCAUUUUCCGCCCAUAAUUAAAACCAACAGAGGAUUGAGCAUCA
B10: chr5:75599425:75599511:+|3pUTR|ENSG00000122008|msi1_unk|FALSE|overlapping (ssRNA)
RNA: B7 RNA with C27U, C28A, C68U, C69A, C83U, C84A, C97U, C98A, C113U, C114A
B11: ENSG00000172071:stop:overlap|stop_codon|ENSG00000172071|stop_codon|NA|stop_codon (ssRNA)
RNA: GGGAGUUCUACAGUCCGACGAUCCAUCGGGAACAAAACAUUCAAGACAGUCCAACAACUCCCAUAGCCCUUUGCCAAGCAAUUAGCCUUAAGUUGUGCUAGCAACCCUAAUAGGUGAUGCAGAUAAUAGCCUACUUCUUAGAACAACAGAGGAUUGAGCAUCA
B12: chr4:140550230:140550341:+|CDS|ENSG00000179387|unk|FALSE|unique (ssRNA)
RNA: GGGAGUUCUACAGUCCGACGAUCGAAUUUGACAAGUUUUGGUUUGAAGAAGAACCAGAAAGCAUUAUGUAUUUCAAUUUGUAUAGAGAGAAGUUUCAUGAAAAGAUUAAAGGACUUUUACUGGAUUGUAAUGUAGCACUUACUCAACAGAGGAUUGAGCAUCA
B13: chr1:150220393:150220494:-|3pUTR|ENSG00000143401|msi1_unk|FALSE|overlapping (ssRNA)
RNA: B9 RNA with C32U, C33A, C71U, C72A, C83U, C84A, C117U, C118A, C127U, C128A
B14: chr1:235448940:235449205:-|3pUTR|ENSG00000162885|unk|FALSE|unique (ssRNA)
RNA: GGGAGUUCUACAGUCCGACGAUCAAUAGAGAAUUCCAUUAAAACUAGUCUUAUGACAGAUAUUAACUGUGUUCAGAUUUUAUUAGGCUAGCUAGUUUCUUUCUAUUUAAUAUUUAAAUCUUAUCAUGAAAUGCAGUGAUGAGCCAACAGAGGAUUGAGCAUCA
B15: chr2:167954955:167954998:-|3pUTR|ENSG00000198648|msi1_unk|FALSE|overlapping (ssRNA)
RNA: B8 RNA with C32U, C33A, C66U, C67A, C83U, C84A, C139U, C140A
B16: chrX:85861749:85861850:-|3pUTR|ENSG00000188419|msi1|FALSE|unique (ssRNA)
RNA: GGGAGUUCUACAGUCCGACGAUCCUAAUUUAAAAUUUCAGAAAAUGCUAUUAAAGAAUUUUGAUUCAAGUAUUUAAACUGUUUAGUUAUGCAUGCUUCUUAUUAACCGAAAAUGAUAAUACCAUUUAGUUUAGUGAUCAGUAUCAACAGAGGAUUGAGCAUCA
B17: chr1:235448940:235449205:-|3pUTR|ENSG00000162885|unk|total|mutant (ssRNA)
RNA: B14 RNA with U26C, A27C, U45C, A46C, U83C, A84C, U88C, A89C, U92C, A93C

The assay addresses T1, UNK ZnF1-6 (called full-length). In words: nsRBNS (natural sequence RNA bind-n-seq); RBNS binding buffer (assumed for nsRBNS): 25 mM Tris pH 7.5, 150 mM KCl, 3 mM MgCl2, 0.01% Triton X-100, 500 ug/ml BSA, 20 U/ml SUPERase-In, 4 C; UNK is unkempt and MSI1 is Musashi-1; names of the RNAs are library labels; protein concentration not given here; high values mean tight binding.
The molecule B1 returned a binding signal of 0.587 enrichment R.
Molecule B2 came in with a binding signal of 0.493 enrichment R.
On to B3, for which the binding signal amounted to 0.488 enrichment R.
In turn, B4 had a binding signal of 0.547 enrichment R.
With B5, the binding signal came to 0.507 enrichment R.
With B6 the figure was 3.36 enrichment R.
Then B7, with 0.537 enrichment R; and B8, with 3.43 enrichment R.
With B9 the figure was 2.56 enrichment R; with B10, 38.5 enrichment R; with B11, 1.57 enrichment R.
With B12, the binding signal was found to be 0.651 enrichment R.
B13 displayed a binding signal of 228 enrichment R.
In turn, B14 displayed a binding signal of 35.6 enrichment R.
For the molecule B15, the binding signal worked out at 15.2 enrichment R.
Consider B16, for which the binding signal stood at 2.27 enrichment R.
Then B17, with 2.39 enrichment R.
